This is part of a sample that, as a whole, favours compounds with a hit. Of some 79,000 tested, about 15% had one in any assay. The source made the active and inactive calls. No stated cut-off is given here; in the data, active means growth inhibition above about 70%; inactive means the rest.
Key:
[1] = NCI Yeast Anticancer Drug Screen. Data for the mec2-1 strain (AID 157); conditions: S. cerevisiae mec2-1 strain, stronger effect = higher value
Summary of the method: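 Readout is yeast growth inhibition, normalised to vehicle-treated controls, in the mec2-1 strain exposed to compound.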

[2] = NCI Yeast Anticancer Drug Screen. Data for the rad14 strain (AID 159);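 further: 0% = growth of vehicle-treated control cultures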; conditions: S. cerevisiae rad14 strain growth inhibition, stronger effect = higher value
Summary of the method: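 A mutant yeast strain defective in DNA damage repair is treated with compound; inhibition of its growth is scored against untreated, vehicle-exposed cultures.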

[3] = NCI Yeast Anticancer Drug Screen. Data for the sgs1 mgt1 strain (AID 161);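 further: 0% = growth of cultures given vehicle only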; conditions: S. cerevisiae sgs1 mgt1 strain, stronger effect = higher value
Summary of the method: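 This yeast growth screen uses a strain with defined DNA-repair lesions; compound-treated growth is compared with vehicle-treated growth.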

[4] = NCI Yeast Anticancer Drug Screen. Data for the CLN2oe strain (AID 163);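 further: 0% = growth of vehicle-only control cultures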; conditions: S. cerevisiae CLN2oe strain, stronger effect = higher value
Summary of the method: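 Values reflect how much compound exposure reduced yeast growth, referenced to vehicle-exposed cells. Assay organism is a strain with a defined genetic change affecting cell-cycle control.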

[5] = NCI Yeast Anticancer Drug Screen. Data for the cln2 rad14 strain (AID 165);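 further: 0% = growth equal to vehicle treated cultures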; conditions: S. cerevisiae cln2 rad14 strain, stronger effect = higher value
Summary of the method: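 Relative to vehicle controls, growth inhibition of compound-treated cln2 rad14 yeast was recorded.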

[6] = NCI Yeast Anticancer Drug Screen. Data for the bub3 strain (AID 167); conditions: S. cerevisiae bub3 mutant strain, stronger effect = higher value
Summary of the method: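 Steps: expose the mutant yeast strain to compound; grow alongside vehicle-treated cultures; measure growth; express inhibition against the vehicle cultures.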

[7] = NCI Yeast Anticancer Drug Screen. Data for the wt2 strain (AID 169);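 further: 0% = growth of vehicle-treated yeast cultures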; conditions: S. cerevisiae wt2 strain growth inhibition, stronger effect = higher value
Summary of the method: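 Values express reduction in yeast growth under compound treatment, referenced to vehicle-treated cells.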

[8] = NCI Yeast Anticancer Drug Screen. Data for the mlh1 strain (AID 171);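 further: 0% = growth of vehicle-treated control cultures of the same strain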; conditions: S. cerevisiae mlh1 strain growth inhibition, stronger effect = higher value
Summary of the method: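 Steps: expose the defined-mutant yeast strain to compound; expose a parallel culture to vehicle; measure growth; express compound effect as inhibition relative to the vehicle culture.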

[9] = NCI Yeast Anticancer Drug Screen. Data for the sgs1 strain (AID 173);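 further: 0% = growth of vehicle-only control cultures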; conditions: S. cerevisiae sgs1 mutant, stronger effect = higher value
Summary of the method: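 Treat defined-mutant yeast with compound; measure growth; calculate inhibition relative to vehicle-treated cells.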

[10] = NCI Yeast Anticancer Drug Screen. Data for the mlh1 rad18 strain (AID 175); conditions: S. cerevisiae mlh1 rad18 strain growth inhibition, stronger effect = higher value
Summary of the method: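 Test agents were incubated with a yeast strain of defined genotype (DNA damage repair defect). Inhibition of growth was derived by comparison with vehicle-exposed cultures.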

[11] = NCI Yeast Anticancer Drug Screen. Data for the rad18 strain (AID 177); conditions: S. cerevisiae rad18 mutant growth inhibition, stronger effect = higher value
Summary of the method: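 A genetically defined yeast mutant impaired in DNA damage repair was treated with test compounds, then its growth was measured against cultures receiving vehicle alone.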

[12] = NCI Yeast Anticancer Drug Screen. Data for the rad52 strain (AID 147);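 further: 0% = growth of vehicle-treated control cultures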; conditions: S. cerevisiae rad52 mutant growth inhibition, stronger effect = higher value
Summary of the method: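 Screen used a yeast mutant impaired in DNA repair. After compound exposure, growth was measured. Values reflect inhibition compared with vehicle-treated cells.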

[13] = NCI Yeast Anticancer Drug Screen. Data for the wt1 strain (AID 149);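 further: 0% = growth of vehicle-treated wt1 cultures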; conditions: S. cerevisiae wt1 strain (SPY 50644) growth inhibition, stronger effect = higher value
Summary of the method: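 Compounds are added to wt1 yeast cultures. Growth is then measured. Inhibition is expressed relative to vehicle-treated controls.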

[14] = NCI Yeast Anticancer Drug Screen. Data for the rad50EPP+ strain (AID 151);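 further: 0% = growth of vehicle-treated control cultures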; conditions: S. cerevisiae rad50 mutant strain, stronger effect = higher value
Summary of the method: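 Exposing the rad50EPP+ strain to each compound, growth was compared with vehicle-only cultures to give inhibition.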

[15] = NCI Yeast Anticancer Drug Screen. Data for the mgt1 strain (AID 153); conditions: S. cerevisiae mgt1 mutant growth inhibition, stronger effect = higher value
Summary of the method: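 Genetically defined yeast (mgt1) treated with compound; inhibition of growth expressed against vehicle-treated controls.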

[16] = NCI Yeast Anticancer Drug Screen. Data for the rad50 strain (AID 155);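 further: 0% = growth of vehicle-only cultures of the same strain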; conditions: S. cerevisiae rad50 strain growth inhibition, stronger effect = higher value
Summary of the method: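 Inhibition values express reduced yeast growth in compound-treated cultures relative to vehicle-treated controls.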

[17] = at 5.0 µM (retest, dose inferred, filed as 0.5)
[18] = at 50.0 µM (retest, dose inferred, filed as 5.0)

Measured: growth inhibition

O=C(Cc1ccccc1)NN1C(=O)C(Cl)C1c1cc(Br)cc(Br)c1O (centres undefined)
inactive: [1]; [17] 56% | [2]; at 1.2 µM -3% | [2]; at 3.7 µM -3% | [3]; [17] 61% | [4]; at 1.2 µM -6% | [4]; at 3.7 µM 18% | [5]; [17] 46% | [6]; at 1.2 µM -8% | [6]; at 3.7 µM 12% | [7]; at 1.2 µM -5% | [7]; at 3.7 µM 10% | [8]; at 1.2 µM -3% | [8]; at 3.7 µM 8% | [9]; at 1.2 µM 4% | [9]; at 3.7 µM 30% | [10]; [17] 47% | [11]; at 1.2 µM 5% | [11]; at 3.7 µM 27%
active: [1]; at 11.0 µM 95% | [1]; at 33.0 µM 95% | [1]; [18] 94% | [1]; at 50.0 µM 97.3% | [1]; at 100.0 µM 92% | [2]; at 11.0 µM 85% | [2]; at 33.0 µM 93% | [2]; at 100.0 µM 92% | [3]; [18] 96% | [3]; at 50.0 µM 98% | [4]; at 11.0 µM 95% | [4]; at 33.0 µM 94% | [4]; at 100.0 µM 86% | [5]; [18] 93% | [5]; at 50.0 µM 95.2% | [6]; [17] 98% | [6]; at 11.0 µM 94% | [6]; at 33.0 µM 96% | [6]; [18] 96% | [6]; at 50.0 µM 97% | [6]; at 100.0 µM 87% | [7]; at 11.0 µM 88% | [7]; at 33.0 µM 94% | [7]; at 100.0 µM 90% | [8]; at 11.0 µM 90% | [8]; at 33.0 µM 95% | [8]; at 100.0 µM 92% | [9]; at 11.0 µM 92% | [9]; at 33.0 µM 93% | [9]; at 100.0 µM 88% | [10]; [18] 94% | [10]; at 50.0 µM 97.2% | [11]; at 11.0 µM 88% | [11]; at 33.0 µM 91% | [11]; at 100.0 µM 84%

O=[N+]([O-])c1cc[n+]([O-])c(Cl)c1
active: [12]; at 33.0 µM 82% | [12]; at 100.0 µM 98% | [13]; at 33.0 µM 100% | [13]; at 100.0 µM 99% | [14]; at 33.0 µM 94% | [14]; at 100.0 µM 98% | [15]; at 33.0 µM 99% | [15]; at 100.0 µM 99% | [16]; at 33.0 µM 100% | [16]; [18] 99% | [16]; at 50.0 µM 99.5% | [16]; at 100.0 µM 100% | [1]; at 33.0 µM 100% | [1]; [18] 99% | [1]; at 50.0 µM 99.7% | [1]; at 100.0 µM 99% | [2]; at 33.0 µM 97% | [2]; at 100.0 µM 100% | [3]; [18] 99% | [3]; at 50.0 µM 99.8% | [4]; at 33.0 µM 79% | [4]; at 100.0 µM 99% | [5]; [18] 98% | [5]; at 50.0 µM 99% | [6]; at 33.0 µM 98% | [6]; [18] 99% | [6]; at 50.0 µM 99.5% | [6]; at 100.0 µM 99% | [7]; at 33.0 µM 99% | [7]; at 100.0 µM 99% | [8]; at 33.0 µM 98% | [8]; at 100.0 µM 99% | [9]; at 33.0 µM 100% | [9]; at 100.0 µM 100% | [10]; [18] 99% | [10]; at 50.0 µM 99.5% | [11]; at 33.0 µM 98% | [11]; at 100.0 µM 99%
inactive: [12]; at 1.2 µM 1% | [12]; at 3.7 µM 12% | [12]; at 11.0 µM 10% | [13]; at 1.2 µM -17% | [13]; at 3.7 µM -26% | [13]; at 11.0 µM -19% | [14]; at 1.2 µM 8% | [14]; at 3.7 µM 14% | [14]; at 11.0 µM 44% | [15]; at 1.2 µM 12% | [15]; at 3.7 µM -4% | [15]; at 11.0 µM 24% | [16]; at 1.2 µM 1% | [16]; at 3.7 µM 9% | [16]; [17] 9% | [16]; at 11.0 µM 28% | [1]; at 1.2 µM 5% | [1]; at 3.7 µM 15% | [1]; [17] -3% | [1]; at 11.0 µM 26% | [2]; at 1.2 µM 1% | [2]; at 3.7 µM 5% | [2]; at 11.0 µM 19% | [3]; [17] 1% | [4]; at 1.2 µM -6% | [4]; at 3.7 µM -4% | [4]; at 11.0 µM 12% | [5]; [17] 10% | [6]; at 1.2 µM -16% | [6]; at 3.7 µM -16% | [6]; [17] 5% | [6]; at 11.0 µM -8% | [7]; at 1.2 µM -55% | [7]; at 3.7 µM -50% | [7]; at 11.0 µM -42% | [8]; at 1.2 µM -11% | [8]; at 3.7 µM 16% | [8]; at 11.0 µM 30% | [9]; at 1.2 µM 8% | [9]; at 3.7 µM 10% | [9]; at 11.0 µM 34% | [10]; [17] 1% | [11]; at 1.2 µM -25% | [11]; at 3.7 µM -21% | [11]; at 11.0 µM -5%

c1ccc([P+](CCN2Cc3ccccc3C2)(c2ccccc2)c2ccccc2)cc1
inactive: [12]; at 1.2 µM 29% | [12]; at 3.7 µM 54% | [12]; at 11.0 µM 39% | [12]; at 33.0 µM 64% | [13]; at 1.2 µM -7% | [13]; at 3.7 µM 31% | [13]; at 11.0 µM 26% | [13]; at 33.0 µM 38% | [14]; at 1.2 µM -21% | [14]; at 3.7 µM -15% | [14]; at 11.0 µM -10% | [14]; at 33.0 µM -8% | [14]; at 100.0 µM 6% | [15]; at 1.2 µM -19% | [15]; at 3.7 µM 2% | [15]; at 11.0 µM 28% | [15]; at 33.0 µM 48% | [16]; at 1.2 µM 30% | [16]; at 3.7 µM 64% | [16]; [17] 64% | [16]; at 11.0 µM 61% | [16]; at 33.0 µM 61% | [16]; [18] 69% | [1]; at 1.2 µM -15% | [1]; at 3.7 µM 39% | [1]; [17] 49% | [1]; at 11.0 µM 36% | [1]; at 33.0 µM 67% | [2]; at 1.2 µM -22% | [2]; at 3.7 µM 13% | [2]; at 11.0 µM 21% | [2]; at 33.0 µM 53% | [3]; [17] 22% | [4]; at 1.2 µM 19% | [4]; at 3.7 µM 11% | [4]; at 11.0 µM 29% | [4]; at 33.0 µM 50% | [5]; [17] 23% | [5]; [18] 25% | [6]; at 1.2 µM 7% | [6]; at 3.7 µM 39% | [6]; [17] 21% | [6]; at 11.0 µM 31% | [6]; at 33.0 µM 64% | [7]; at 1.2 µM -45% | [7]; at 3.7 µM -19% | [7]; at 11.0 µM 11% | [7]; at 33.0 µM 31% | [8]; at 1.2 µM -39% | [8]; at 3.7 µM 18% | [8]; at 11.0 µM 32% | [8]; at 33.0 µM 60% | [9]; at 1.2 µM 13% | [9]; at 3.7 µM 35% | [9]; at 11.0 µM 53% | [9]; at 33.0 µM 67%
active: [12]; at 100.0 µM 95% | [13]; at 100.0 µM 95% | [15]; at 100.0 µM 95% | [16]; at 50.0 µM 72.1% | [16]; at 100.0 µM 95% | [1]; [18] 81% | [1]; at 50.0 µM 78.9% | [1]; at 100.0 µM 95% | [2]; at 100.0 µM 70% | [3]; [18] 97% | [3]; at 50.0 µM 82% | [4]; at 100.0 µM 93% | [5]; at 50.0 µM 76% | [6]; [18] 98% | [6]; at 50.0 µM 79.1% | [6]; at 100.0 µM 94% | [7]; at 100.0 µM 93% | [8]; at 100.0 µM 95% | [9]; at 100.0 µM 96% | [10]; [17] 71% | [10]; [18] 87% | [10]; at 50.0 µM 88.8%

From PubChem BioAssay (NCI)
